# From PubChem BioAssay AID1159580 (chemical genetic matrix, 2015)
# Screen size: about 5,500 compounds; about 2,000 (36%) were called active. Inconclusive results (about 18%) are left out. This is one part of the list. Values without a mark were called inactive. No stated cut-off is given here; in the data, active means normalized growth mostly below about 0.91 (no sharp cut-off); inconclusive means no clear call, values can overlap the other calls; inactive means mostly above about 0.92.
# Test: chemical genetic growth profiling, strain panel (AID 1159580);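 further: tested at 20 µM; growth read once vehicle control cultures reached saturation at 30 °C; 1 = growth at the plate median or of vehicle wells; lower values mean less growth of the strain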
# Conditions: growth OD
smiles,measurement,setting,value
CC1CC2C3CC(F)C4=CC(=O)C=CC4(C)C3(F)C(O)CC2(C)C1C(=O)COC(=O)C(C)(C)C (stereo not given),normalized growth,"S. cerevisiae deletion strains, locus YBR021W, strain FUR4, hits give low values",0.903
same,normalized growth,"S. cerevisiae deletion strains, locus YBR229C, strain ROT2, hits give low values",0.997
same,normalized growth,"S. cerevisiae deletion strains, locus YCL029C, strain bik1, hits give low values",1.05
same,normalized growth,"S. cerevisiae deletion strains, locus YDL035C, strain GPR1, hits give low values",0.871
same,normalized growth,"S. cerevisiae deletion strains, locus YDL074C, strain BRE1, hits give low values",0.879
same,normalized growth,"S. cerevisiae deletion strains, locus YDL101C, strain DUN1, hits give low values",1.01
same,normalized growth,"S. cerevisiae deletion strains, locus YDL134C, strain PPH21, hits give low values",0.873 (active)
same,normalized growth,"S. cerevisiae deletion strains, locus YDL185W, strain tfp1, hits give low values",1.01
same,normalized growth,"S. cerevisiae deletion strains, locus YDL192W, strain arf1, hits give low values",0.997
same,normalized growth,"S. cerevisiae deletion strains, locus YDR101C, strain arx1, hits give low values",1.02
same,normalized growth,"S. cerevisiae deletion strains, locus YDR150W, strain NUM1, hits give low values",0.977
same,normalized growth,"S. cerevisiae deletion strains, locus YDR162C, strain NBP2, hits give low values",0.867
same,normalized growth,"S. cerevisiae deletion strains, locus YDR318W, strain mcm21, hits give low values",1.01
same,normalized growth,"S. cerevisiae deletion strains, locus YDR388W, hits give low values",1.04
same,normalized growth,"S. cerevisiae deletion strains, locus YDR502C, strain sam2, hits give low values",1.02
same,normalized growth,"S. cerevisiae deletion strains, locus YEL061C, strain CIN8, hits give low values",0.973
same,normalized growth,"S. cerevisiae deletion strains, locus YER110C, hits give low values",1.04
same,normalized growth,"S. cerevisiae deletion strains, locus YER155C, strain BEM2, hits give low values",1.04
same,normalized growth,"S. cerevisiae deletion strains, locus YER167W, strain BCK2, hits give low values",0.992
same,normalized growth,"S. cerevisiae deletion strains, locus YGL078C, strain dbp3, hits give low values",1.02
same,normalized growth,"S. cerevisiae deletion strains, locus YGL086W, strain mad1, hits give low values",0.96
same,normalized growth,"S. cerevisiae deletion strains, locus YGL248W, strain PDE1, hits give low values",0.927
same,normalized growth,"S. cerevisiae deletion strains, locus YGR078C, strain PAC10, hits give low values",0.92
same,normalized growth,"S. cerevisiae deletion strains, locus YGR135W, strain pre9, hits give low values",0.957
same,normalized growth,"S. cerevisiae deletion strains, locus YGR252W, strain gcn5, hits give low values",0.849
same,normalized growth,"S. cerevisiae deletion strains, locus YHR030C, strain SLT2, hits give low values",0.989
same,normalized growth,"S. cerevisiae deletion strains, locus YHR079C, strain IRE1 (second series), hits give low values",1.03
same,normalized growth,"S. cerevisiae deletion strains, locus YHR094C, strain hxt1, hits give low values",1.04
same,normalized growth,"S. cerevisiae deletion strains, locus YHR129C, strain ARP1, hits give low values",0.964
same,normalized growth,"S. cerevisiae deletion strains, locus YHR200W, strain rpn10, hits give low values",1.01
same,normalized growth,"S. cerevisiae deletion strains, locus YIL066C, strain RNR3, hits give low values",0.852 (active)
same,normalized growth,"S. cerevisiae deletion strains, locus YIL073C, strain SPO22, hits give low values",0.954
same,normalized growth,"S. cerevisiae deletion strains, locus YIL125W, strain kgd1, hits give low values",1.02
same,normalized growth,"S. cerevisiae deletion strains, locus YIR030C, strain dcg1, hits give low values",1.03
same,normalized growth,"S. cerevisiae deletion strains, locus YJL095W, strain BCK1, hits give low values",0.989
same,normalized growth,"S. cerevisiae deletion strains, locus YJL134W, strain LCB3, hits give low values",1.01
same,normalized growth,"S. cerevisiae deletion strains, locus YJL168C, strain set2, hits give low values",1.01
same,normalized growth,"S. cerevisiae deletion strains, locus YJL187C, strain SWE1 (second series), hits give low values",0.934
same,normalized growth,"S. cerevisiae deletion strains, locus YJR043C, strain POL32, hits give low values",0.892
same,normalized growth,"S. cerevisiae deletion strains, locus YKL009W, strain mrt4, hits give low values",1.03
same,normalized growth,"S. cerevisiae deletion strains, locus YKL068W, hits give low values",1.02
same,normalized growth,"S. cerevisiae deletion strains, locus YKL085W, strain MDH1 (second series), hits give low values",1.01
same,normalized growth,"S. cerevisiae deletion strains, locus YKL085W, strain MDH1, hits give low values",1.01
same,normalized growth,"S. cerevisiae deletion strains, locus YKR001C, strain vps1, hits give low values",0.987
same,normalized growth,"S. cerevisiae deletion strains, locus YLR039C, strain RIC1, hits give low values",0.804
same,normalized growth,"S. cerevisiae deletion strains, locus YLR058C, strain SHM2, hits give low values",0.981
same,normalized growth,"S. cerevisiae deletion strains, locus YLR102C, strain apc9, hits give low values",1.03
same,normalized growth,"S. cerevisiae deletion strains, locus YLR262C, strain YPT6, hits give low values",0.872
same,normalized growth,"S. cerevisiae deletion strains, locus YLR268W, strain sec22, hits give low values",0.985
same,normalized growth,"S. cerevisiae deletion strains, locus YLR330W, strain CHS5, hits give low values",0.967
same,normalized growth,"S. cerevisiae deletion strains, locus YLR342W, strain FKS1 (second series), hits give low values",0.758 (active)
same,normalized growth,"S. cerevisiae deletion strains, locus YLR371W, strain rom2, hits give low values",1.03
same,normalized growth,"S. cerevisiae deletion strains, locus YLR418C, strain cdc73, hits give low values",0.953
same,normalized growth,"S. cerevisiae deletion strains, locus YML016C, strain PPZ1, hits give low values",0.951
same,normalized growth,"S. cerevisiae deletion strains, locus YML032C, strain rad52, hits give low values",1.03
same,normalized growth,"S. cerevisiae deletion strains, locus YML124C, strain tub3, hits give low values",1.02
same,normalized growth,"S. cerevisiae deletion strains, locus YMR078C, strain ctf18, hits give low values",1.04
same,normalized growth,"S. cerevisiae deletion strains, locus YMR223W, strain ubp8, hits give low values",0.965
same,normalized growth,"S. cerevisiae deletion strains, locus YMR307W, strain GAS1, hits give low values",0.922
same,normalized growth,"S. cerevisiae deletion strains, locus YNL067W, strain RPL9B, hits give low values",0.989
same,normalized growth,"S. cerevisiae deletion strains, locus YNL128W, strain TEP1, hits give low values",0.908
same,normalized growth,"S. cerevisiae deletion strains, locus YNL233W, strain BNI4, hits give low values",0.919
same,normalized growth,"S. cerevisiae deletion strains, locus YNL250W, strain rad50, hits give low values",1.01
same,normalized growth,"S. cerevisiae deletion strains, locus YNL271C, strain bni1, hits give low values",1.02
same,normalized growth,"S. cerevisiae deletion strains, locus YNL298W, strain CLA4, hits give low values",1.01
same,normalized growth,"S. cerevisiae deletion strains, locus YNL307C, strain MCK1, hits give low values",1.03
same,normalized growth,"S. cerevisiae deletion strains, locus YNL322C, strain KRE1, hits give low values",0.984
same,normalized growth,"S. cerevisiae deletion strains, locus YNR052C, strain pop2, hits give low values",1.01
same,normalized growth,"S. cerevisiae deletion strains, locus YOL006C, strain TOP1, hits give low values",0.509 (active)
same,normalized growth,"S. cerevisiae deletion strains, locus YOL012C, strain htz1",1.01
same,normalized growth,"S. cerevisiae deletion strains, locus YOL147C, strain pex11, hits give low values",1.03
same,normalized growth,"S. cerevisiae deletion strains, locus YOR061W, strain CKA2, hits give low values",0.878 (active)
same,normalized growth,"S. cerevisiae deletion strains, locus YOR069W, strain VPS5, hits give low values",0.991
same,normalized growth,"S. cerevisiae deletion strains, locus YOR136W, strain idh2, hits give low values",1.02
same,normalized growth,"S. cerevisiae deletion strains, locus YOR144C, strain elg1, hits give low values",1.03
same,normalized growth,"S. cerevisiae deletion strains, locus YOR184W, strain ser1, hits give low values",0.974
same,normalized growth,"S. cerevisiae deletion strains, locus YOR316C, strain cot1, hits give low values",1.03
same,normalized growth,"S. cerevisiae deletion strains, locus YPL055C, strain LGE1, hits give low values",0.843
same,normalized growth,"S. cerevisiae deletion strains, locus YPL241C, strain CIN2, hits give low values",0.992
same,normalized growth,"S. cerevisiae deletion strains, locus YPR119W, strain clb2, hits give low values",1.03
same,normalized growth,"S. cerevisiae deletion strains, locus YPR141C, strain kar3, hits give low values",1.02
same,normalized growth,"S. cerevisiae deletion strains, locus YPR163C, strain tif3, hits give low values",1.03
same,normalized growth,"S. cerevisiae deletion strains, locus YPR167C, strain met16, hits give low values",1.01
same,normalized growth,"S. cerevisiae deletion strains, strain wtn01, hits give low values",0.983
same,normalized growth,"S. cerevisiae strains, strain wild type, hits give low values",0.876 (active)
